Results published in PubChem BioAssay (NCATS).
Results filed as inconclusive are left out. Entries that show only a call come without a potency. Activity calls are given as the source filed them. Unless noted, calls follow the shape of the dose curve; as a rule, active = well fitted curve in the direction sought with a large enough effect; inconclusive = small, poorly fitted or top-dose-only effect, or another doubt; inactive = no such curve, though single readings can be large; an effect the other way counts as inactive or inconclusive.

Assays:
[1] = molecular target: Thyrotropin receptor (Homo sapiens) (UniProt P16473); assay: qHTS Assay for Antagonists of the Thyroid Stimulating Hormone Receptor (AID 488980); also: series mostly up to about 58 µM
Summary of the method: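 TSHR-transfected HEK293 cells (2000/well) in HEPES-buffered HBSS with 70 uM RO 20-1724 were stimulated with 4 nM TSH (EC80, final) in the presence of compound. cAMP was measured by HTRF competition after lysis and 30 min at RT.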

[2] = molecular target: D(1A) dopamine receptor (Homo sapiens) (UniProt P21728); assay: HTS Assay for Allosteric Agonists of the Human D1 Dopamine Receptor: Primary Screen for Agonists (AID 488981)
Summary of the method: (§1)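 Tetracycline-induced HEK293 T-REx cells force-coupled to calcium signalling were incubated overnight at 30 C and dye-loaded at room temperature. Calcium flux over 180 s after compound addition flagged agonists; a further 180 s read after EC20 dopamine flagged potentiators.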

[3] = molecular target: D(1A) dopamine receptor (Homo sapiens) (UniProt P21728); assay: HTS Assay for Allosteric Agonists of the Human D1 Dopamine Receptor: Primary Screen for Antagonists (AID 488983);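 also: calcium flux response to an EC80 dopamine challenge measured with no-wash dye; nearly all actives have a fitted effect of over 65% in size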; also: potency is read from the fitted curve at half-maximal effect
Summary of the method: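 Calcium-flux read-out in inducible HEK293 T-REx cells expressing D1, dye-loaded 30–90 min at room temperature. Kinetic reads: 180 s after compound (agonist phase), then 180 s after an EC80 dopamine challenge.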

[4] = Validation screen for small molecules that induce genotoxicity in human embryonic kidney (HEK293T) cells expressing luciferase-tagged ELG1 (AID 493106); also: potency is read from the fitted curve at half-maximal effect
Summary of the method: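 ELG1-luciferase reporter readout (ONE-Glo, 30 min, room temperature) after 16 hr compound treatment at 37 °C of HEK293T cells at 2,000 per well. Rising luminescence flags genotoxic stress.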

[5] = molecular target: ATPase family AAA domain-containing protein 5 (Homo sapiens) (UniProt Q96QE3); assay: Validation screen for small molecules that inhibit ELG1-dependent DNA repair in human embryonic kidney (HEK293T) cells expressing luciferase-tagged ELG1 (AID 493107);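 also: series mostly up to about 46 µM; inhibitors lower the ELG1-luciferase luminescence signal; nearly all actives have a fitted effect of over 70% in size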
Summary of the method: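 Luciferase read-out, ONE-Glo, 30 min at room temperature, follows 16 h co-exposure at 37 C of compound and the DNA-damaging agent 5-fluorouridine. Cells: HEK293T with ELG1-luciferase fusion, 2,000 per well, DMSO as vehicle.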

[6] = Nrf2 qHTS screen for inhibitors: Validation (AID 493153; active = well fitted inhibition curve with a large enough effect in the main read-out, with a control signal flat, not every such curve was filed as active); conditions: Potency: luciferase luminescence; viability change: measured here: cytotoxicity max response
Summary of the method: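 Concentration-response on A549 ARE_Fluc reporter cells exposed 18-24 h at 37 C, 5% CO2. Cytotoxicity read first by CellTiter-Fluor fluorescence (Ex 405/Em 525), then Nrf2 inhibition by BugLite luminescence after 15 min.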

[7] = molecular target: Galactokinase (Homo sapiens) (UniProt P51570); assay: qHTS Validation Assay for Inhibitors of Human Galactokinase (GALK) (AID 493189)
Summary of the method: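 GALK (5 nM) with 35 uM ATP and 100 uM galactose in HEPES pH 8.0 with MgCl2, NaCl, DTT and BSA. Reaction ran 1 h at room temperature. Residual ATP read by Kinase-Glo Plus luminescence.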

[8] = Validation screen for small molecules that induce DNA re-replication in SW480 colon adenocarcinoma cells (AID 504364)
Summary of the method: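 Image-based DNA content read-out: Hoechst stain 40 min, total nuclear fluorescence intensity (ex 405 nm, em 500-530 nm) after 48 h compound exposure of 250 SW480 cells/well at 37 C, 5% CO2, versus DMSO vehicle.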

[9] = molecular target: phosphoglycerate mutase (Leishmania major) (UniProt Q4Q090); assay: qHTS Validation Assay to Find Inhibitors of Phosphoglycerate Mutase (AID 504548); conditions: Potency: inhibition qHTS;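 also: end-point luminescence from Kinase-GloPlus after the PGAM reaction; series mostly up to about 58 µM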
Summary of the method: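 L. major PGAM (1.25nM final) was added to substrate buffer and pinned compound, incubated 45 minutes at room temperature, then Kinase-GloPlus added; luminescence read after 10 minutes. Buffer: 100 mM TEA pH 7.6, 5 mM MgCl2, 0.01% Tween-20.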

[10] = molecular target: Ubiquitin carboxyl-terminal hydrolase 1 (Homo sapiens) (UniProt O94782); assay: Inhibitors of USP1/UAF1: Pilot qHTS (AID 504865);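 also: rhodamine fluorescence freed from ubiquitin-rhodamine substrate followed over time; top concentration of the series differs between compounds; nearly all actives have a fitted effect of over 35% in size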
Summary of the method: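 USP1/UAF1 complex at 1 nM preincubated 15 min at room temperature with compound, then Ub-Rho substrate added at 150 nM final. Fluorescence (480/540 nm) read kinetically in 50 mM HEPES pH 7.8, 0.5 mM EDTA, 1 mM TCEP, 0.1 mg/ml BSA, 0.01% Tween-20.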

[11] = qHTS for Inhibitors of ATXN expression: Validation of Cytotoxic Assay (AID 588349)
Summary of the method: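 Cytotoxicity counter-screen: ATP-based luminescent viability (CellTiter Glo) after 72 hr exposure of HEK293 cells to a compound titration at 37 degrees C.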

[12] = qHTS for Inhibitors of ATXN expression: Validation (AID 588378); also: series mostly up to about 57 µM; nearly all actives have a fitted effect of over 75% in size
Summary of the method: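 HEK293 cells carrying ATXN2-firefly luciferase reporter, treated with compound 24 h at 37 °C. Viability read first by CellTiter-Fluor (405/525 nm), then reporter expression by Bright-Glo luminescence; controls were a known ATXN2 expression inhibitor and a luciferase inhibitor.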

[13] = molecular target: D(1A) dopamine receptor (Homo sapiens) (UniProt P21728); assay: HTS Assay for Allosteric Agonists of the Human D1 Dopamine Receptor: Primary Screen for Potentiators (AID 488982)
Summary of the method: as §1

[14] = molecular target: Peptidyl-prolyl cis-trans isomerase NIMA-interacting 1 (Homo sapiens) (UniProt Q13526); assay: qHTS Validation Assay to Find Inhibitors of Pin1 (AID 504536; active = well fitted inhibition curve with a large enough effect in the polarisation, with a control signal flat, not every such curve was filed as active; the % refers to the polarisation)
Summary of the method: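 Fluorescence polarization competition: compounds (titration) displace HiFluor-488-labeled Pin1-1b peptide from Pin1 (0.3 uM final) in pH 7.5 HEPES buffer with DTT, 10 min at room temperature; %Activity normalized to no-enzyme wells, curves fitted.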

[15] = molecular target: Phosphoglycerate kinase, glycosomal (Trypanosoma brucei brucei) (UniProt P07378); assay: qHTS Validation Assay to Find Inhibitors of Phosphoglycerate Kinase (AID 504547)
Summary of the method: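 In TEA buffer (100mM, pH 7.6) containing 5mM MgCl2 and 0.01% Tween-20, the GAPDH-coupled PGK reaction proceeded for 60 minutes at room temperature before a single luminescence reading using Kinase-Glo Plus.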

[16] = molecular target: ATP-dependent 6-phosphofructokinase (Trypanosoma brucei brucei) (UniProt O15648); assay: qHTS Assay to Find Inhibitors of T. brucei phosphofructokinase: hit validation (AID 492961);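 also: luminescence reports ADP formed as PFK phosphorylates fructose-6-phosphate with ATP; series mostly up to about 51 µM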
Summary of the method: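 Percent activity derived from corrected luminescence, normalized between 0x and 1x enzyme controls, then fitted to concentration-response curves. Conditions: 1.25 nM PFK, 0.1 mM ATP, 0.5 mM F6P, 45 min RT.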

Sequence of Ubiquitin carboxyl-terminal hydrolase 1 (Homo sapiens) (O94782 whole entry, looked up): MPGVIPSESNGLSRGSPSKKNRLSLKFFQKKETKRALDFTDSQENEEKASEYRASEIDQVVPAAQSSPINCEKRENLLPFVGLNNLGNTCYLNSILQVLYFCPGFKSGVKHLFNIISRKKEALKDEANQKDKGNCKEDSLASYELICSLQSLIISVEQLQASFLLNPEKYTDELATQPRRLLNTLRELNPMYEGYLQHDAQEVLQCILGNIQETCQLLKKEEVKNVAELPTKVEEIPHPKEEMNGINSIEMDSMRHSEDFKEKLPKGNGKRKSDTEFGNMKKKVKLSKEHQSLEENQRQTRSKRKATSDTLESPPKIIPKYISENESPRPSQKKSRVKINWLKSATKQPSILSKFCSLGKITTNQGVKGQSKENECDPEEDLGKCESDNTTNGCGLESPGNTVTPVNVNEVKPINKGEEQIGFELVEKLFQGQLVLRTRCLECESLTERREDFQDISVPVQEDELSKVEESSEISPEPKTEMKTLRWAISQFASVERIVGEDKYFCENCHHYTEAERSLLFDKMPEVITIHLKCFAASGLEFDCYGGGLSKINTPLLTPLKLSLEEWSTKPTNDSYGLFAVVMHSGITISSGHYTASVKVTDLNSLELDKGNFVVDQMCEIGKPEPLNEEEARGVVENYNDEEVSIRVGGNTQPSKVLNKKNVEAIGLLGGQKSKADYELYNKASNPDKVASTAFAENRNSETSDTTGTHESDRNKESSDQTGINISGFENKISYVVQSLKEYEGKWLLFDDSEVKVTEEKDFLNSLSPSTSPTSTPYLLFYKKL
Sequence of Galactokinase (Homo sapiens) (P51570 whole entry, looked up): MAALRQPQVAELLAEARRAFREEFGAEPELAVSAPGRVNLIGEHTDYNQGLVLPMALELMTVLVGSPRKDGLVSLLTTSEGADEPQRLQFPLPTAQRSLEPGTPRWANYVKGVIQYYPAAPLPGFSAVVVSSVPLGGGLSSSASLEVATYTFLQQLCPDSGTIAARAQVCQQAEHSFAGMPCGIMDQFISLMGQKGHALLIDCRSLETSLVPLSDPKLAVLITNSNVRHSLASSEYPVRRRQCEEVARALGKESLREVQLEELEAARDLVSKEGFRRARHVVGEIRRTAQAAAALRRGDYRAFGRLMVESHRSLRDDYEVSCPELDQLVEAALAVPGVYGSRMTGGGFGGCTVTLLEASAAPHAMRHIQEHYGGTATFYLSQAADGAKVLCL
Sequence of Thyrotropin receptor (Homo sapiens) (P16473 whole entry, looked up): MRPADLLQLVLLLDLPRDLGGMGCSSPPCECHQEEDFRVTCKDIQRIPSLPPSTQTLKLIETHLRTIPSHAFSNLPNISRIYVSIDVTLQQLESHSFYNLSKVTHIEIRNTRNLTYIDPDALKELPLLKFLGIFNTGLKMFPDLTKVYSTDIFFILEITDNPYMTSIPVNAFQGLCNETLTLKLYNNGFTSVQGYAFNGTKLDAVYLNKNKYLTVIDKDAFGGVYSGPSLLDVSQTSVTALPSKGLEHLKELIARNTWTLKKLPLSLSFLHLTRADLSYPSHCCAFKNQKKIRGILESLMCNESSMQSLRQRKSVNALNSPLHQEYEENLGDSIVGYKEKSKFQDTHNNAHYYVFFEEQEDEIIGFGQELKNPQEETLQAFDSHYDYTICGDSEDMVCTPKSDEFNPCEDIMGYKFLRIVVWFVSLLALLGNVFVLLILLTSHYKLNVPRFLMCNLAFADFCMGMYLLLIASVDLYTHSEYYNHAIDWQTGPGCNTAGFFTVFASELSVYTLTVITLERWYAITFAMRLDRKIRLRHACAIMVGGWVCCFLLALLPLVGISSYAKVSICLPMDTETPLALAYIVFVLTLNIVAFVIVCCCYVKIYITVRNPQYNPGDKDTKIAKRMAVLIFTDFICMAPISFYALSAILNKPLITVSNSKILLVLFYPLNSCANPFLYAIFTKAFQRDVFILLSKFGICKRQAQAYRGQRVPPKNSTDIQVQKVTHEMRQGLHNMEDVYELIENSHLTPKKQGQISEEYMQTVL
Sequence of ATPase family AAA domain-containing protein 5 (Homo sapiens) (Q96QE3 whole entry, looked up, the tested form may be a part): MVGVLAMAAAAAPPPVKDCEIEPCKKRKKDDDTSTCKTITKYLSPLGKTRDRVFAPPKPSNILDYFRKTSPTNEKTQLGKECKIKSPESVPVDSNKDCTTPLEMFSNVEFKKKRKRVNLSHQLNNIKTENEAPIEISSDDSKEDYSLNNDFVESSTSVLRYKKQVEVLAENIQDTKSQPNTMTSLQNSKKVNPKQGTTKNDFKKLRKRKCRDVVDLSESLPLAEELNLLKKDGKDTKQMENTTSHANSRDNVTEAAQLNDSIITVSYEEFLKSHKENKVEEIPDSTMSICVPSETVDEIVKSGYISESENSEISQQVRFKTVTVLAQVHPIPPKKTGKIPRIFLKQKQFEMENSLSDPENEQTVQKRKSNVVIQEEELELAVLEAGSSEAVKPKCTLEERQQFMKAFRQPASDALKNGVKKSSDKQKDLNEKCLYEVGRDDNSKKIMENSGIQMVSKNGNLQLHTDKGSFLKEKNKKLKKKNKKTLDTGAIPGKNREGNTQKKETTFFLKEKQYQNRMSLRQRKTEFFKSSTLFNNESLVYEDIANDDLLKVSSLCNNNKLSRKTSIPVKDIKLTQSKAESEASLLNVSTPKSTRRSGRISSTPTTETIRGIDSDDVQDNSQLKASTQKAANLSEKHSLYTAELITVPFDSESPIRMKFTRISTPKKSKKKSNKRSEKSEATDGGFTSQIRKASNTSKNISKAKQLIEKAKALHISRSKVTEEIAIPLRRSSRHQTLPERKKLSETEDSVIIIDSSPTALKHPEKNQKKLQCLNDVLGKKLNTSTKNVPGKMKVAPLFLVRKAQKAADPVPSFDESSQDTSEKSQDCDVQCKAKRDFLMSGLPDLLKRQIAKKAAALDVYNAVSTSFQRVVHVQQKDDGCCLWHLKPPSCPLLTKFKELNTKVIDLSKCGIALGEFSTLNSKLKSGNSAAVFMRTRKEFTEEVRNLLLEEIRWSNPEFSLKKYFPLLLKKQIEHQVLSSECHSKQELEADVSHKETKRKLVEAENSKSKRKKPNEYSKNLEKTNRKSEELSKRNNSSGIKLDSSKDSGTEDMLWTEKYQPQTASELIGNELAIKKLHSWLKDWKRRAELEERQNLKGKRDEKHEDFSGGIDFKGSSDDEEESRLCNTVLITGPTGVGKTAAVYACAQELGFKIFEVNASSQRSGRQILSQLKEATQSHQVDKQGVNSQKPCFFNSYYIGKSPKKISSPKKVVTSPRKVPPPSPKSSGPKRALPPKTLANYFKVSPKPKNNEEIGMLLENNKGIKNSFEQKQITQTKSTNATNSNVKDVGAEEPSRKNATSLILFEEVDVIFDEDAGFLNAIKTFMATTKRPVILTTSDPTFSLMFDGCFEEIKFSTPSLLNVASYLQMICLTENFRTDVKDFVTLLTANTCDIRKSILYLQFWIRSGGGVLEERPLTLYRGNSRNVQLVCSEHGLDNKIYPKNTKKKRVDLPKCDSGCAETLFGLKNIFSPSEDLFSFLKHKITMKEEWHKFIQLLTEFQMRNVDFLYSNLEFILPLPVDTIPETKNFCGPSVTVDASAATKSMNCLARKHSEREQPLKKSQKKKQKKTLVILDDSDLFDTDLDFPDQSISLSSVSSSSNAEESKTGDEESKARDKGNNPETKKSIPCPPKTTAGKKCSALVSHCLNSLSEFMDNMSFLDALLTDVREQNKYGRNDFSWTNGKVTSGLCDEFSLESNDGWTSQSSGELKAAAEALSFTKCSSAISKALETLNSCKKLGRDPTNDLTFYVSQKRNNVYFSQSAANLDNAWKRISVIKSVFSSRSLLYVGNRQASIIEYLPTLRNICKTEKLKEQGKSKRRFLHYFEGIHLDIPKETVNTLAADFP
Sequence of D(1A) dopamine receptor (Homo sapiens) (P21728 whole entry, looked up): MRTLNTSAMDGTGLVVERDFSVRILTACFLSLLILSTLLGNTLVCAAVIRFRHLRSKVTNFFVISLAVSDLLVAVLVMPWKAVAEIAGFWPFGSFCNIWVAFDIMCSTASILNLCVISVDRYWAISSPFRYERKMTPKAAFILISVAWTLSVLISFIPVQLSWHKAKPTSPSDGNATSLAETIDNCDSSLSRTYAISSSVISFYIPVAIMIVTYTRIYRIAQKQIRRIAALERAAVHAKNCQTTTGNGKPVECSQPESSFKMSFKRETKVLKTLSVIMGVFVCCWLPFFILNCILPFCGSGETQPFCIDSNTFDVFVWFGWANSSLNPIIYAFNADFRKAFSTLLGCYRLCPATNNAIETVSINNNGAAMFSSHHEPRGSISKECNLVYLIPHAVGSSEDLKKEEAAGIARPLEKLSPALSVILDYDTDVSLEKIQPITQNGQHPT
Sequence of Peptidyl-prolyl cis-trans isomerase NIMA-interacting 1 (Homo sapiens) (Q13526 whole entry, looked up): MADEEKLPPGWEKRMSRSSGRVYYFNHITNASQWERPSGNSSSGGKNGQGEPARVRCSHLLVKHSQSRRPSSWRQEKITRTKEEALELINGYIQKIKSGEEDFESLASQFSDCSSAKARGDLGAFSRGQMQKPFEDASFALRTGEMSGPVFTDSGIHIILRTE
Sequence of phosphoglycerate mutase (Leishmania major) (Q4Q090 1-553): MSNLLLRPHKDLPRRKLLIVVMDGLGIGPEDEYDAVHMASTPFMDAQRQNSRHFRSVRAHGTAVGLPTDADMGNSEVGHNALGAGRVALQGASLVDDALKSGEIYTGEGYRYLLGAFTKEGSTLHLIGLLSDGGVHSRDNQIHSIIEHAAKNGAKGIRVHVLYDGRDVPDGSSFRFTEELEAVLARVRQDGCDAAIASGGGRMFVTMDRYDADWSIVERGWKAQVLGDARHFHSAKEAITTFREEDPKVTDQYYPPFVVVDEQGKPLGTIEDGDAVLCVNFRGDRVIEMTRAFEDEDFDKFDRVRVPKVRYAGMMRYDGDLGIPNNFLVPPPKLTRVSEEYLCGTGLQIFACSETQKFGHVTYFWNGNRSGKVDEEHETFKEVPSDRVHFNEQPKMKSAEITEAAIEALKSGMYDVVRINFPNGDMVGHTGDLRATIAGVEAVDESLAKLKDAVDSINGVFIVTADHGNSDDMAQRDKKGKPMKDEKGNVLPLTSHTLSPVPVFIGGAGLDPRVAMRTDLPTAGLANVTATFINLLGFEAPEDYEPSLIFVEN

SMILES	outcome [1]	outcome [2]	Potency [3]	Potency [4]	outcome [5]	Potency [6]	viability change [6] [%]	outcome [7]	Potency [8]	Potency [9]	Potency [10]	outcome [11]	Potency [12]	Potency [13]	outcome [14]	Potency [15]	outcome [16]
O=C1c2c(O)cc(O)cc2OC(c2ccc(O)c(O)c2)C1O (stereo unspecified)	inactive	inactive	inactive	inactive	inactive	inactive	-0.133	inactive	inactive	inactive	inactive	inactive	inactive	–	–	–	–
CC1(C)C(=O)N(CCN2CCC(C(=O)c3ccc(F)cc3)CC2)c2ccccc21	inactive	inactive	4.47 µM (active)	inactive	–	–	–	inactive	inactive	inactive	inactive	–	–	inactive	inactive	inactive	–
O=C(CCc1ccc(O)cc1)c1c(O)cc(O)cc1O	inactive	inactive	inactive	inactive	–	inactive	-1.1	inactive	inactive	inactive	–	inactive	inactive	inactive	inactive	inactive	–
Cc1nc2n(c(=O)c1CCN1CCC(c3noc4cc(F)ccc34)CC1)CCCC2	inactive	–	–	–	–	–	–	inactive	inactive	–	inactive	–	–	–	–	–	–
NC(=NCc1ccccc1)NC(=O)c1nc(Cl)c(N)nc1N	inactive	inactive	5.01 µM (active)	inactive	inactive	inactive	2.7	inactive	inactive	inactive	inactive	–	inactive	inactive	inactive	inactive	–
COc1ccc2cc([C@H](C)C(=O)O)ccc2c1	inactive	inactive	inactive	inactive	inactive	inactive	-8.13	inactive	inactive	inactive	–	inactive	inactive	inactive	inactive	inactive	inactive
Cc1cccc(C#Cc2ccccc2)n1	inactive	inactive	inactive	8.2 µM (active)	–	inactive	2	inactive	inactive	–	inactive	inactive	inactive	inactive	inactive	–	–
